# PubChem BioAssay AID651911 (Vanderbilt Specialized Chemistry Center, 2012)
# Activity calls are given as the source filed them. How the calls were made is not given here.
# Target: Histone deacetylase 11 (Homo sapiens) (UniProt Q96DB2)
# Assay: HDAC11 deacetylase inhibition, profiling panel, selectivity assay for E-cadherin restoration project, biochemical, human (AID 651911)
# Conditions: recombinant HDAC11, fluorogenic peptide deacetylation; series mostly up to 10 µM
# Chain of Histone deacetylase 11 (Homo sapiens) (Q96DB2 whole entry, looked up): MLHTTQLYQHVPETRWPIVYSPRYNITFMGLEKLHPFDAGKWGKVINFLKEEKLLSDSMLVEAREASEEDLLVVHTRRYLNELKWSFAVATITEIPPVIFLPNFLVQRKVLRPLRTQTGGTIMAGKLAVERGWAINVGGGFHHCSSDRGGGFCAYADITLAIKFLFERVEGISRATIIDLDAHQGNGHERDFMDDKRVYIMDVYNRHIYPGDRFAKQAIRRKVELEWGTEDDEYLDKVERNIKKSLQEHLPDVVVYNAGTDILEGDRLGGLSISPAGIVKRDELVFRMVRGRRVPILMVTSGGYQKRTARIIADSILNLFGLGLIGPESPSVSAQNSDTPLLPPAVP
smiles,measurement,value
O=C(NCCCNC(=O)c1ccc[nH]c1=O)c1cc(-c2ccccc2)on1,outcome,inactive
